Compound activity: PubChem, National Center for Advancing Translational Sciences (NCATS)
TSHR antagonist = antagonists of human thyroid stimulating hormone receptor. TSHR-expressing cells, TSH-stimulated cAMP HTRF, 2 h; hits give low values. activity change, negative = inhibition, % at 11.5 µM. hit rate 0.2% among 330,000. AID 504810;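 active = activity change below a set negative limit, meaning inhibition stronger than a set level, cut at about -70% in these data; inconclusive = activity change between two set negative limits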
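Antagonism was scored as loss of TSH-driven cAMP in TSHR cells, stimulated with 4nM TSH (EC80) for 2 hours at 37 deg C and detected by homogeneous HTRF competition immunoassay.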
FBPA coupling cs = counter-screen for Giardia aldolase inhibitors: coupling enzyme system; coupling enzyme system counterscreen, AmpLite Red fluorescence; activity change, negative = inhibition, % at 58.2 µM, hits read low; hit rate 0.67% among 290,000; AID 2472; in the data active = activity change below about -30%
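First, compound is pin-transferred into glyceraldehyde-3-phosphate coupling-enzyme reagent at 57.5 uM final and held 10 min at RT. Next, substrate, coupling system and AmpLite Red are added. After 20 min RT, fluorescence (525/598 nm) is read.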
RORg inh = blocks mouse ROR gamma transcriptional activity; P51450; Drosophila S2 Gal4-RORgamma UAS-luciferase reporter, 20 h; Potency, µM (top dose mostly 53.6 µM), actives largely listed as inhibitors; hit rate 5.4% among 310,000; AID 2551; also: nearly all actives have a fitted effect of over 60% in size
Target sequence (P51450 whole entry, looked up, the tested form may be a part): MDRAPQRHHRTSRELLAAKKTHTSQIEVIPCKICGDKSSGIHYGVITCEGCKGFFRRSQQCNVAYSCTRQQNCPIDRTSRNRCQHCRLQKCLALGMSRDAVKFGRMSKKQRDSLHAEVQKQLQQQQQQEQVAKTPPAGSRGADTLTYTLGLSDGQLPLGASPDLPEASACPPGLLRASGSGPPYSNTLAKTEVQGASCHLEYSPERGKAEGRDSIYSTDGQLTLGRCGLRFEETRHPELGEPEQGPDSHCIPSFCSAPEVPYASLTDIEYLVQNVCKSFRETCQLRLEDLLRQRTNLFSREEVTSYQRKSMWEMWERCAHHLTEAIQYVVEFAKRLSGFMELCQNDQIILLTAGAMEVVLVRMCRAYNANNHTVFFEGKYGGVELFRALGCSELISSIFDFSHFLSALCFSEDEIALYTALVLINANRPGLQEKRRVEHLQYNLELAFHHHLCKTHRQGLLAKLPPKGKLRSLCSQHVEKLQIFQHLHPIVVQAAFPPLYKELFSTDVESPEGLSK
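Using a luciferase readout, inhibitors were identified by reduced reporter activity in Drosophila cells coexpressing a copper-inducible Gal4–ROR gamma fusion and UAS-driven Photinus luciferase, incubated 20 hr after 700 uM copper sulfate.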
VP16 counter = Gal4-VP16 reporter inhibition counter-screen. Drosophila S2 Gal4-VP16 UAS-luciferase, luminescence, 20 h. AID 2546. Potency, µM (highest dose often 53.6 µM), most hits filed as inhibitors. hit rate 3.5% among 310,000;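 also: Gal4-VP16 expression switched on by copper sulfate through the metallothionein promoter; nearly all actives have a fitted effect of over 50% in size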
ELG1 repair inh = inhibitors of ELG1-dependent DNA repair in HEK293T cells | HEK293T ELG1-luciferase reporter, luminescence, 16 h; DNA damage induced by 5-fluorouridine | Potency, µM (series often up to 46.1 µM), most hits filed as inhibitors | hit rate 2.3% among 330,000 | AID 504467; also: nearly all actives have a fitted effect of over 55% in size
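Overnight (16 hr) co-exposure of 2,000 cells/well to 5-fluorouridine and compound at 37 °C preceded detection. Luciferase was quantified via ONE-Glo luminescence; loss of signal denotes inhibition.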
Hits are given with their value; – = inactive; ? = inconclusive; · = no result shown; [ ] = remark or other dose. Sampled rows, rich in hits. Any-hit rate of the full collection: about 8%. Unless noted, calls follow the shape of the dose curve; as a rule, active = well fitted curve in the direction sought with a large enough effect; inconclusive = small, poorly fitted or top-dose-only effect, or another doubt; inactive = no such curve, though single readings can be large; an effect the other way counts as inactive or inconclusive.

SMILES	TSHR antagonist	FBPA coupling cs	RORg inh	VP16 counter	ELG1 repair inh
COc1ccc(-c2cc(C(F)F)nc(-n3nc(C)cc3C)n2)cc1	–	–	0.89µM	1.4µM	?
CC(C)(C)c1ccc(/C=C/C(=O)c2ccc(NC3=NCCCS3)cc2)cc1	–	–	?	5.62µM	–
CCCc1cc(C(=O)N2CCCC(N3CCN(c4ccccc4F)CC3)C2)n(C)n1 (stereo not given)	–	·	–	–	–
O=C(CN1CCOCC1)NCc1cc([N+](=O)[O-])ccc1O	–	–	–	–	–
CNC(=S)NNC(=O)COc1ccc(C)c(C)c1	–	–	6.3µM	7.1µM	?
COc1cc(C(=O)O/N=C(\N)Cc2ccc([N+](=O)[O-])cc2)cc(OC)c1OC	–	–	–	?	?
CCOC(=O)N1CCC2(CC1)C(C#N)=C(N)Oc1c2sc2nc(C)cc(C)c12	–	–	8.91µM	?	?
Brc1ccc(OCc2cn3ccccc3n2)cc1	–	–	10µM	–	?
CCNC(=S)NCc1ccc2c(c1)OCO2	–	–	–	–	–
CC1=NN(C(=O)c2ccc(Cn3nc(C)cc3C)o2)C(O)(C(F)(F)F)C1 (stereo not given)	–	–	6.3µM	5.6µM	–
Cc1ccc(C)c(NC(=O)CCN2CCN(c3ccccc3F)CC2)c1	–	–	–	–	–
C=C[C@@H](C1=CC(=O)C(OC)=C(OC)C1=O)c1ccccc1	·	-44.7	?	?	·
N#C/C(=C(/O)COC(=O)c1ccc2c(c1)OCCO2)c1nc2ccccc2[nH]1	–	–	?	–	–
Cc1ccc(Sc2ncnc3onc(C)c23)cc1	–	–	10µM	22.4µM	–
Cc1c(NC(=O)C(C)Oc2ccc(Br)cc2)c(=O)n(-c2ccccc2)n1C (stereo not given)	–	·	·	·	–
O=c1c2cc([N+](=O)[O-])ccc2nc(CN2CCN(c3ccccn3)CC2)n1-c1ccccc1F	–	–	–	–	?
Cc1ccccc1NC(=S)N1CCN(c2ccccc2C)CC1	–	–	2.82µM	5.62µM	–
Cc1ccc(/C=N/NC(=O)c2nnn(-c3nonc3N)c2CSc2ccc(Cl)cc2)o1	–	–	?	?	–
CCOC(=O)C1(CCc2ccccc2)CCN(Cc2ccc(C(=O)OC)cc2)CC1	–	–	–	–	–
CC1CCN(S(=O)(=O)c2ccc(C(=O)N3CCOCC3)cc2)CC1	–	–	–	–	–
CCOC(=O)c1[nH]c2ccc(OCC)cc2c1NC(=O)CN1CCC2(CC1)OCCO2	–	–	–	–	8.2µM
Cc1cc(CN(C)C(=O)C2CCC(=O)N(CCc3cccc(F)c3)C2)on1 (stereo not given)	–	–	–	–	–
N#C/C(=C\c1cn[nH]c1-c1ccc(Cl)cc1)C(=O)NC1CC1	–	–	?	–	?
OCCN(Cc1ccccc1)C(=S)NC1CCCCC1	–	–	?	–	–
CCOc1ccccc1NC(=O)N1CCC(NC(=O)C2CCCCC2)CC1	–	–	–	–	–
SMILES	TSHR antagonist	FBPA coupling cs	RORg inh	VP16 counter	ELG1 repair inh
CC(=O)Nc1ccc(NC(=O)c2cc([N+](=O)[O-])cc([N+](=O)[O-])c2)cc1	–	–	–	–	–
O=C(NCc1ccco1)C(c1cccs1)N(C(=O)C1COc2ccccc2O1)c1cccc(O)c1 (stereo not given)	–	–	–	–	13µM
COc1ccc(/C=N/NC(=O)c2cc(-c3ccc4c(c3)OCO4)n[nH]2)cc1OC	–	–	–	–	14.6µM
Cc1c(C(=O)NCc2cccnc2)sc2nc(-c3ccccc3)cn12	–	–	–	–	?
COc1ccccc1/C=N/NC(=O)CNC(=O)c1ccccc1	–	–	–	–	–
COc1ccc(C(=O)NCC(=O)OCc2cccc(Br)c2)cc1	–	–	–	–	–
O=[N+]([O-])c1ccccc1/C=C/C=N/n1c(-c2ccccc2)n[nH]c1=S	–	–	6.31µM	–	–
CCOC(=O)c1ccc(N2N=C(C)/C(=C/C=C/c3ccco3)C2=O)cc1	–	–	–	–	–
Cc1ccc(S(=O)(=O)CCC(=O)c2ccc(O)cc2O)cc1	–	–	14µM	?	–
CC(=O)c1sc(N/N=C\c2ccccc2O)nc1C	–	–	1.4µM	4µM	?
Cc1nc2ccccc2c2oc(C(=O)NCc3ccc4c(c3)OCO4)cc12	–	–	?	?	?
O=C(C1CC(=O)N(c2ccccc2)C1)N1CCN(c2ccccc2F)CC1 (stereo not given)	–	·	–	–	–
O=C(CCn1c(=S)[nH]c2cc3c(cc2c1=O)OCO3)N1CCc2ccccc2C1	–	–	–	–	–
COc1cnc(-c2ccccn2)nc1Oc1ccc(F)cc1F	–	–	5.62µM	?	–
Cn1c(N)c(C(=O)COC(=O)c2cc(-c3ccco3)nc3ccccc23)c(=O)n(C)c1=O	–	–	?	–	12µM
COc1ccc(C(=O)OC(C)C(=O)NC2CCCc3ccccc32)cc1OC (stereo not given)	–	·	·	·	?
CCN(CC)S(=O)(=O)c1ccc(N2CCN(C)CC2)c(NC(=O)Nc2ccc(C)cc2)c1	–	–	?	?	?
C=C1C(=O)OC2C1CC/C(C)=C/CCC1(C)OC21 (stereo not given)	·	–	4.47µM	3.98µM	·
CCNC(=S)N1CCN(c2ccc([N+](=O)[O-])cc2)CC1	–	–	?	–	–
O=C1CC(c2ccsc2)Sc2ccccc2N1 (stereo not given)	–	–	–	–	–
Oc1ccc(C[C@H]2CNC(=S)N2CCc2cc(C(F)(F)F)cc(C(F)(F)F)c2)cc1	–	–	17.8µM	–	–
COc1ccc(NC(=O)n2ncc3cc(Cl)ccc32)cc1OC	–	–	–	–	?
CCCC(=O)NC(=S)Nc1nc(-c2ccc(OC)cc2)cs1	–	–	8.91µM	–	?
CCOc1ccc(NC(=O)CN(C)C(=O)CC2OC(=O)c3ccccc32)cc1OCC (stereo not given)	–	·	·	·	–
CCCn1c(N)c(C(=O)CSc2n[nH]c(-c3ccc(C)cc3)n2)c(=O)[nH]c1=O	–	·	·	·	–
O=C(NC(=S)NC1CCN(Cc2ccccc2)CC1)c1ccc(F)cc1	–	–	7.08µM	11.2µM	–
COC(=O)c1c(NC(=O)c2ccccc2OC)sc(C(=O)N2CCOCC2)c1C	–	–	–	–	–
Cc1ccc(OCCNS(=O)(=O)c2ccc(N3CCCC3=O)cc2)cc1C	–	–	–	13µM	?
COC(CNC(=O)c1cn(C)c2ccc(S(=O)(=O)N3CCOCC3)cc2c1=O)OC	-118.4	·	–	–	–
O=[N+]([O-])c1cccc(Cl)c1Cl	·	·	–	–	·
